From PubChem BioAssay (NCI)
About 79,000 compounds went through this panel and 15% of them were active in at least one assay; those are over-represented in the sample as a whole. Cut-off read from the data, not from the text of the source: active = growth inhibition above about 70%; inactive = the rest. Where a SMILES comes first, the peptide text is derived from it. The star is where a group is joined. Cbz = O=C(OCc1ccccc1)*; Bn = c1ccc(C*)cc1

Assays:
[1] = NCI Yeast Anticancer Drug Screen. Data for the rad50 strain (AID 155);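 note: 0% = growth of vehicle-only cultures of the same strain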; settings: S. cerevisiae rad50 strain growth inhibition; at 50.0 µM; stronger effect = higher value
Procedure, shortened: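 Vehicle-treated cultures provide the reference for the growth inhibition reported for compound-exposed, repair-deficient yeast.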

[2] = NCI Yeast Anticancer Drug Screen. Data for the mec2-1 strain (AID 157); settings: S. cerevisiae mec2-1 strain, at 50.0 µM, stronger effect = higher value
Procedure, shortened: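 Yeast mec2-1 mutant treated with compound. Readout: growth inhibition vs vehicle controls.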

[3] = NCI Yeast Anticancer Drug Screen. Data for the sgs1 mgt1 strain (AID 161);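 note: 0% = growth of cultures given vehicle only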; settings: S. cerevisiae sgs1 mgt1 strain, at 50.0 µM, stronger effect = higher value
Procedure, shortened: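 Mutant yeast exposed to compound; growth scored against vehicle-only wells.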

[4] = NCI Yeast Anticancer Drug Screen. Data for the cln2 rad14 strain (AID 165);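 note: 0% = growth equal to vehicle treated cultures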; settings: S. cerevisiae cln2 rad14 strain, at 50.0 µM, stronger effect = higher value
Procedure, shortened: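 cln2 rad14 yeast strain; compound exposure; growth inhibition read vs vehicle controls.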

[5] = NCI Yeast Anticancer Drug Screen. Data for the bub3 strain (AID 167); settings: S. cerevisiae bub3 mutant strain, at 50.0 µM, stronger effect = higher value
Procedure, shortened: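 Mutant yeast screening strain plus compound; vehicle-treated cultures serve as the 0% inhibition reference.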

[6] = NCI Yeast Anticancer Drug Screen. Data for the mlh1 rad18 strain (AID 175); settings: S. cerevisiae mlh1 rad18 strain growth inhibition; at 50.0 µM; stronger effect = higher value
Procedure, shortened: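 Yeast w/ defined DNA-repair lesions; compound exposure; growth vs vehicle controls → % inhibition.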

Measured: growth inhibition

COCCCN1CC(=O)N2Cc3ccccc3CN2C(=O)C1
inactive: [1] -9.15% | [2] -13% | [3] -15.2% | [4] -3.6% | [5] 2.95% | [6] -4.6%

O=C(O)CN1C(=O)NC(C2CC2)(C2CC2)C1=O
inactive: [1] -3.15% | [2] -7.15% | [3] -12.8% | [4] -23.2% | [5] 8.85% | [6] 6.6%

CC(C)(C)OC(=O)Cc1ccc([N+](=O)[O-])cc1
inactive: [1] 2% | [2] -19.6% | [3] -10.7% | [4] -5.85% | [5] -3.05% | [6] -17.7%

CCOc1ccc(NC(=O)/C(Cc2nc3ccccc3[nH]c2=O)=N\O)cc1
inactive: [1] 21.9% | [2] -5.1% | [3] -15.9% | [4] 15.8% | [5] 4.1% | [6] -4.7%

O=C1c2ccccc2C(=O)c2c(Nc3ccc(Nc4cccc5c4C(=O)c4ccccc4C5=O)c4c3C(=O)c3ccccc3C4=O)cccc21
inactive: [1] -28.4% | [2] -39% | [3] 4.7% | [4] -3.2% | [5] -19.3% | [6] -26.8%

Cc1ccc(N=Nc2ccc(C)cc2NC(=O)/C=C/c2ccccc2)cc1
inactive: [1] -21.5% | [2] -34.5% | [3] 6.65% | [4] 8.4% | [5] -6.35% | [6] -8.65%

CC(=O)O[C@@H]1[C@H]2[C@@H](OC(=O)c3ccccc3)[C@@H](C)C[C@]2(O)[C@H](OC(C)=O)[C@@]2(C)[C@@H]3CC(C)(C)C(=O)[C@]3(OC(C)=O)C[C@@]12C
inactive: [1] 25% | [2] 31.1% | [3] 6.4% | [4] 5.3% | [5] 15.2% | [6] 39.4%

c1cc2cc3c4c5c(cc6ccc7cc8cc9c%10c8c8c7c6c5c8c5c%10c(c1C9N1CCOCCOCCOCCOCCOCC1)c2c45)C3 (stereo unspecified)
inactive: [1] -15.1% | [2] -2.35% | [3] 3.1% | [4] 17.7% | [5] 3.35% | [6] -9.9%

CC(O)c1cccc(C(C)(C)O)c1Sc1c(C(C)(C)O)cccc1C(C)(C)O (stereo unspecified)
inactive: [1] 13% | [2] 7.8% | [3] 10.1% | [4] -0.75% | [5] 6.25% | [6] -14.6%

CCOC(=O)/C=C1\NCCc2ccccc21
inactive: [1] -6.85% | [2] 1.45% | [3] 8.5% | [4] 24% | [5] 4.8% | [6] 4.55%

NC(N)=NCCS(=O)(=O)O
inactive: [1] 5.8% | [2] 7.35% | [3] -2% | [4] 9.1% | [5] -2.35% | [6] 20.4%

CC(C)CCC[C@@H](C)[C@H]1CC[C@H]2[C@@H]3CC[C@H]4CC5(C[C@]4(C)[C@H]3CC[C@]12C)Nc1ccccc1S5 (stereo partly specified)
inactive: [1] -8.05% | [2] -19.9% | [3] -6.2% | [4] 4.55% | [5] -25.9% | [6] -40.7%

CCCCN(CCCC)CCC(O)c1cc(-c2ccc(C(F)(F)F)cc2)nc(-c2ccc(C(F)(F)F)cc2)c1 (stereo unspecified)
inactive: [1] 24.3% | [2] -4.9% | [3] -37.6% | [4] -8.7% | [5] -55.6% | [6] -41.2%

CCC(CC)COC(=O)c1ccccc1C(=O)OCC(CC)CC
inactive: [1] -18.9% | [2] -33.3% | [3] -0.35% | [4] 3.6% | [5] -2.75% | [6] -16%

CCOC(=O)C(=O)Cc1cc(=O)n(C)c2ccccc12
inactive: [1] 12.5% | [2] 16.1% | [3] 16.4% | [4] 1.8% | [5] 13.9% | [6] 1.5%

Nc1cc2c(cc1Br)-c1ccccc1C2Br (stereo unspecified)
inactive: [1] -6.35% | [2] -10.9% | [3] 3.7% | [4] 10.7% | [5] 1.25% | [6] 2.7%

CC1CC(=O)CCC2(C)C(OC(C)(C)C)CCC12 (stereo unspecified)
inactive: [1] 14.7% | [2] -1.75% | [3] -5.75% | [4] 9.15% | [5] 33.2% | [6] 21.1%

CC(=O)OCCOC(C)=O
inactive: [1] 15.2% | [2] 4.35% | [3] -5.1% | [4] 19.9% | [5] 21.3% | [6] 1.45%

N#CCc1nn(-c2ccccc2)c2ncn(N)c(=N)c12
inactive: [1] -8.45% | [2] -14.8% | [3] -9.6% | [4] -22.2% | [5] 6.2% | [6] -12.2%

CN(NC1=NCCO1)c1ccc2ccccc2c1
inactive: [1] -46.3% | [2] -22.4% | [3] -15.8% | [4] -23.5% | [5] -21.4% | [6] -46.1%

Cn1c([N+](=O)[O-])cnc1COS(=O)(=O)c1cccnc1
inactive: [1] 6.05% | [2] -9.15% | [3] 25.8% | [4] 11.1% | [5] 16.8% | [6] 15.6%

CC(C)C(NC(=O)C(CSCc1ccccc1)NC(=O)OCc1ccccc1)C(N)=O (stereo unspecified) (Cbz-Cys(Bn)-Val-NH2; configuration not given here)
inactive: [1] 8.8% | [2] 16.1% | [3] 1.6% | [4] -3.65% | [5] -0.9% | [6] 30.6%

O=c1c[n+](-c2ccccc2)[nH]o1
inactive: [1] 41.2% | [2] -12.1% | [3] 22.1% | [4] 5.5% | [5] 7.7% | [6] 27.5%

CC[N+](CC)(CC)Cc1cc2ccccc2n1C(=O)OC
inactive: [1] -9.25% | [2] -24.4% | [3] -25.8% | [4] -1.4% | [5] -12.2% | [6] -28.9%

COc1ccc(NC2C(=O)C3(C)CCC2C3(C)C)cc1 (stereo unspecified)
inactive: [1] -17.2% | [2] -10.9% | [3] -8.25% | [4] -49.3% | [5] 12.2% | [6] -41.1%

NC(C(=O)O)c1ccccc1 (stereo unspecified)
inactive: [1] -0.85% | [2] -23.4% | [3] -3.85% | [4] -1.9% | [5] -10.7% | [6] -19.5%

Cc1cc(Cl)ccc1NC(=O)/C(Cc1nc2ccc(C(=O)c3ccccc3)cc2[nH]c1=O)=N/NC(=O)c1ccncc1
inactive: [1] 21.9% | [2] 17.1% | [3] 1.45% | [4] -33.7% | [5] 4.7% | [6] 16.1%

Cc1ccc(S(=O)(=O)N/N=C2/CC3CCC4CC2CC34)cc1 (stereo unspecified)
inactive: [1] -51% | [2] -0.6% | [3] -35.2% | [4] -25% | [5] 12.9% | [6] -10.1%

N#Cc1c(C(=O)NN)c2c(-c3ccc4ccccc4c3)n[nH]c(=O)c2[nH]c1=O
inactive: [1] 20.4% | [2] 23.4% | [3] 30.4% | [4] 4.1% | [5] 7.1% | [6] 42.9%

CCc1cc2c(c3c1CCCC3)CC1(Cc3ccc(C(=O)OC)cc3C1)C2 (stereo unspecified)
inactive: [1] 3.65% | [2] -11.7% | [3] -16.4% | [4] 10.3% | [5] 3.15% | [6] -12.4%

O=c1oc2ccccc2c2c1cnn2-c1ccccc1
inactive: [1] -12.7% | [2] -4% | [3] -7.85% | [4] -5.9% | [5] -21.7% | [6] -4.45%

CN1C(=O)C(=O)C(c2ccccc2)(c2ccccc2)C1=O
inactive: [1] 9.45% | [2] -4.55% | [3] 12.4% | [4] -53.2% | [5] 8.75% | [6] -10.8%

CCC1N=C(N)N=C(N)N1c1ccc(Cl)c(Cl)c1 (stereo unspecified)
inactive: [1] 16.2% | [2] 11.6% | [3] 9.25% | [4] -8.7% | [5] 10.7% | [6] 37.8%

CN(C)c1ccc(/C=C(\C#N)c2nc(-c3cc4ccccc4oc3=O)cs2)cc1
inactive: [1] -2.45% | [2] -13.6% | [3] -23% | [4] -4.3% | [5] -35.7% | [6] -63.2%

O=C(Cc1ccccc1)NN1C(=O)C(Cl)C1c1ccccc1 (stereo unspecified)
inactive: [1] -10.3% | [2] 15.2% | [3] -12.5% | [4] 4.8% | [5] -5% | [6] -2.3%

CC(C)(C(=O)O)C(=O)O
inactive: [1] 6.9% | [2] 3.25% | [3] 0.6% | [4] 8.2% | [5] 21.4% | [6] 3.1%

COC(OC)c1cccc2c1C(=O)CCC1(CC2)OCCCCO1
inactive: [1] 0.3% | [2] -21.1% | [3] -22.8% | [4] 3.6% | [5] -39.9% | [6] -11.2%

CC(=O)Nc1ccc(/C=N/NC(N)=S)cc1
inactive: [1] 7.4% | [2] -7.35% | [3] 17% | [4] 12.4% | [5] 3.05% | [6] 13%

N#CCCn1c(CCC(=O)Nc2ccc(Cl)cc2Cl)n[nH]c1=S
inactive: [1] -8.4% | [2] 0.65% | [3] -6.05% | [4] 13.6% | [5] 1.7% | [6] 2.45%

COc1cc(Nc2nc3cc(C(F)(F)F)ccc3nc2-c2ccccc2)cc(OC)c1OC
inactive: [1] 15.4% | [2] -4.8% | [3] -26.4% | [4] -11.8% | [5] -10.4% | [6] -23.9%

CSc1ncc2c(n1)-c1ccccc1OC2N1CCOCC1 (stereo unspecified)
inactive: [1] -4.95% | [2] 8.1% | [3] -1.65% | [4] -9.55% | [5] -18.4% | [6] 40.7%
